Data reported in PubChem BioAssay.
Activity calls are given as the source filed them.

Tests used:
Albumin (Bos taurus) = Albumin (Bos taurus) (UniProt P02769); experiment: bovine serum albumin binders on microarray, profiling panel, artefact control for SMM control protein annotation, biochemical, small-molecule microarray, Alexa647 label, 635/667 nm fluorescence (AID 1118); conditions: BSA-A647 binding, fluorescence 635 nm, higher = more signal;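 note: score merges 667 nm emission intensity and signal-to-noise per printed compound spot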
Sequence of Albumin (Bos taurus) (P02769 whole entry, looked up): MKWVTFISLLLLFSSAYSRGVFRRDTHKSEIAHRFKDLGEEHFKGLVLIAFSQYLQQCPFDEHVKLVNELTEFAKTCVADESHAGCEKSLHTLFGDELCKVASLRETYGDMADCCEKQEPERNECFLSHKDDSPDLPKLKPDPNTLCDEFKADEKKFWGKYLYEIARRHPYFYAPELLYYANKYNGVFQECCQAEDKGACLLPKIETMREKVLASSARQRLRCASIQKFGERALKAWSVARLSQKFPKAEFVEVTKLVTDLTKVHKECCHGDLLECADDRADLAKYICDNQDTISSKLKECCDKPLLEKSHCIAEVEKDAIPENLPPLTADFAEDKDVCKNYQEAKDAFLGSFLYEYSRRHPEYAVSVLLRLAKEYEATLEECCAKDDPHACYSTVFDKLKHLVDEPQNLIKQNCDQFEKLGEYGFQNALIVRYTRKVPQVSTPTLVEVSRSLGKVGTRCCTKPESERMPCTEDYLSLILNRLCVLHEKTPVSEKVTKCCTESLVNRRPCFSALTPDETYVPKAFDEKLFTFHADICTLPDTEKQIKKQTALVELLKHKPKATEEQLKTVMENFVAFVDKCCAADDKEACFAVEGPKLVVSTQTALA

[1] = small-molecule microarray binders of probe aXIP, primary screen, biochemical, NeuroSMM set, 635/667 nm fluorescence (AID 1119); conditions: higher = more signal, called active from +8 up or from −8 down;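 note: probe is the protein aXip251-270 applied at 1 µg/mL to compound-printed slides; binding of probe to printed compounds measured as 667 nm fluorescence plus signal to noise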
[2] = small-molecule binders of probe aNOTCH3, primary screen, biochemical, small-molecule microarray, 635/667 nm fluorescence (AID 1120); conditions: higher = more signal;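 note: probe is a biotin-tagged antibody raised against NOTCH3 rather than NOTCH3 protein; score merges spot fluorescence near 667 nm with spot signal to noise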
[3] = small-molecule binders of probe aNOTCH2, primary screen, biochemical, small-molecule microarray, 635/667 nm fluorescence (AID 1121); conditions: higher = more signal;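 note: score merges feature fluorescence read at 667 nm with its signal to noise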
[4] = target: Carbonic anhydrase 2 (Homo sapiens) (UniProt P00918); experiment: CAII small-molecule binders, profiling panel, biochemical, small-molecule microarray, Alexa647-labelled CAII (AID 1122); conditions: CAII-A647 binding fluorescence, higher = more signal
[5] = COS7 lysate on small-molecule microarray, probe aHis, 635 nm (AID 1123); conditions: COS7 cell lysate, fluorescence, higher = more signal;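 note: z-score combines 667nm fluorescence intensity with signal-to-noise per printed compound spot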
[6] = compound binding in COS7 lysate, probe aLAP1, primary screen, cell lysate, small-molecule microarray (AID 1124); conditions: probe aLAP1, fluorescence, higher = more signal;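 note: lysate comes from COS7 cells expressing LAP1 and is applied at 0.3 µg/mL; score merges spot fluorescence near 667 nm with signal-to-noise over triplicate slides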
Sam68 (KHDRBS1) = experiment: Sam68 small-molecule binders, primary screen, biochemical, small-molecule microarray, 635 nm fluorescence (AID 1125); conditions: small-molecule microarray binding, higher = more signal;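 note: score merges 667 nm channel intensity with signal to noise over triplicate slides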
[7] = tested on: Chordin-like protein 2 (CHRDL2); experiment: CHRDL2 small-molecule binders, primary screen, biochemical, small-molecule microarray, 635 nm fluorescence (AID 1126); conditions: small-molecule microarray binding, fluorescence 635 nm; higher = more signal;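 note: printed compound slides probed with Chrdl2 protein at 4 µg/mL for 1 h at 4 C; score merges 667 nm emission intensity with signal to noise over three replicate slides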
[8] = target: Concanavalin-A (Canavalia ensiformis) (UniProt P02866); experiment: ConA small-molecule binders, primary screen, artefact control for SMM control protein annotation, biochemical, small-molecule microarray, Alexa647 label, 635 nm (AID 1127); conditions: ConA-A647 binding fluorescence, higher = more signal;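 note: z combines 667 nm emission intensity with signal-to-noise across three replicate slides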
Sequence of Concanavalin-A (Canavalia ensiformis) (P02866 whole entry, looked up): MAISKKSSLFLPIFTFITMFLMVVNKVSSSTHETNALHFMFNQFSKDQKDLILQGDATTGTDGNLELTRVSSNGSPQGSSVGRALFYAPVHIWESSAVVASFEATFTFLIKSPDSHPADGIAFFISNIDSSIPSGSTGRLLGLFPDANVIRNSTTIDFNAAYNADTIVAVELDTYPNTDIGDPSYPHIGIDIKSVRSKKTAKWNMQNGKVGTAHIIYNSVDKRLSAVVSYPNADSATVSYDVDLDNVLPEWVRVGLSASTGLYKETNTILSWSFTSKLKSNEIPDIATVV

| Structure (SMILES) | composite z-score (Albumin (Bos taurus)) | composite Z-score [1] | composite z-score [2] | composite z-score [3] | composite z-score [4] | composite z-score [5] | composite z-score [6] | composite z-score (Sam68 (KHDRBS1)) | composite z-score [7] | composite z-score [8] |
| --- | --- | --- | --- | --- | --- | --- | --- | --- | --- | --- |
| O=C(c1ccccc1)N1Cc2ccccc2C[C@@]2(COC(c3ccc(OCCCO)cc3)=N2)C1=O | 0.833 | -0.305 (inactive) | -0.0647 | -0.0304 | 0.288 | 2.66 | 0.549 | 1.29 | 0.271 | 1.11 |
| C=CCC(OC(C)=O)[C@@H]1[C@@H](N(Cc2cccc3ccccc23)C(=O)c2ccc(-c3ccccc3)cc2)c2cc(OCCCO)ccc2N1C(=O)c1ccc2ccccc2c1 (stereo not given in full) | 0.416 | -0.732 (inactive) | 0.116 | -0.0533 | 0.16 | 0.735 | 0.169 | 0.721 | -0.0354 | -0.0377 |
| COc1cc2c(cc1OC)CN(C(=O)[C@H]1[C@@H]3C(=O)O[C@@H](c4ccccc4)[C@@H](c4ccccc4)N3[C@@H](c3ccc(O)cc3)[C@]13C(=O)Nc1ccccc13)CC2 | -0.134 | 2.52 (inactive) | -0.0672 | 0.0481 | 0.402 | 2.34 | 0.399 | 1.07 | 0.139 | 0.777 |
| COCCOC(=O)N1C(=O)[C@@]2(c3cc(C#CCCO)ccc31)[C@H](C(N)=O)[C@H]1C(=O)O[C@H](c3ccccc3)[C@H](c3ccccc3)N1[C@@H]2c1ccc(O)cc1 | 0.205 | -0.516 (inactive) | -0.159 | -0.118 | 0.463 | 0.387 | 0.505 | 0.0991 | -0.464 | -0.332 |
| C=C[C@H](CO)NS(=O)(=O)c1ccc(Br)cc1 | 0.158 | 0.058 (inactive) | 0.234 | -0.127 | -0.0876 | 1 | 0.117 | 0.562 | 0.704 | 0.549 |
| Cc1ccc(S[C@]2(C(=O)O)CC(=O)N(C(C)C)[C@@H]2c2ccc(CO)cc2I)cc1 | 0.162 | 0.556 (inactive) | 0.208 | 0.164 | 0.566 | 1.99 | 0.73 | 0.784 | -0.17 | 1.03 |
| COC(=O)[C@@]1(Cc2ccc(F)cc2)[C@H]2c3cc(C(=O)N(C)C)n(Cc4ccccc4)c3C[C@H]2CN1C(=O)c1ccccc1 | 0.816 | 0.0843 (inactive) | 0.215 | 0.0431 | 0.183 | 2.05 | 0.495 | 0.78 | -0.643 | 1.04 |
| COC(=O)[C@@]1(Cc2ccc(F)cc2)[C@H]2c3cc(C(=O)N(C)C)n(Cc4ccc(Cl)c(C(F)(F)F)c4)c3C[C@H]2CN1C(=O)c1ccccc1 | 1.03 | 0.623 (inactive) | 0.405 | 0.266 | 0.77 | 3.26 | 1.05 | 1.31 | -0.899 | 1.15 |
| COC(=O)C(CC#Cc1ccc2c(c1)[C@]1(C(=O)N2)[C@H](c2ccc(OCCO)cc2)N2[C@H](c3ccccc3)[C@H](c3ccccc3)OC(=O)[C@H]2[C@@H]1C(=O)Nc1nc2ccccc2s1)C(=O)OC | 0.959 | -0.0045 (inactive) | 0.0038 | -0.183 | 0.546 | 2.4 | -0.065 | 1.31 | 0.326 | 1.16 |
| C=C[C@H](C)[C@@H](OC(=O)Nc1ccc(OC)cc1)c1ccc(O)c2ccccc12 | -0.964 | -0.734 (inactive) | -0.118 | -0.167 | 0.742 | 0.832 | 0.152 | 0.357 | 0.257 | -0.365 |
| CC(C)c1ccc(NN2C(C(O)c3ccc(B(O)O)cc3)C=CC3C(=O)N(c4ccccc4)C(=O)C32)cc1 (stereo not given) | 0.958 | -0.852 (inactive) | 0.216 | 0.0571 | 0.493 | 2.32 | 0.681 | 1.26 | -1.06 | 1.06 |
| [N-]=[N+]=NCc1ccccc1[C@@H]1OC(c2ccc(OCCCO)cc2)=N[C@]1(Cc1ccccc1)C(=O)NCC(O)CO (stereo not given in full) | 1.05 | 1.57 (inactive) | 0.271 | 0.109 | 0.546 | 3.09 | 1.18 | 1.22 | -0.549 | 0.306 |
| C=C(C(=O)CC[C@@H](OC(=O)c1cccnc1)c1ccccc1OCCO)C(C)C | 0.116 | 0.59 (inactive) | 0.0909 | -0.092 | 0.638 | 0.206 | 1.51 | 0.489 | 0.411 | -0.67 |
| CC(C)(C)OC(=O)CC[C@]1(C(=O)N2CCOCC2)N=C(c2ccc(OCCCO)cc2)O[C@H]1c1ccccc1N=[N+]=[N-] | 0.55 | 0.103 (inactive) | 0.133 | 0.119 | 0.743 | 2.36 | 0.947 | 1.28 | -0.135 | 0.973 |
| C=CCOC(=O)[C@@H]1[C@H]2C(=O)O[C@H](c3ccccc3)[C@H](c3ccccc3)N2[C@H](c2ccc(OCCOC(=O)[C@@H]3C[C@@H]4C(=O)NCC(=O)N4[C@@H]3c3ccc(O)cc3)cc2)[C@@]12C(=O)Nc1ccc(I)cc12 | 0.471 | -0.666 (inactive) | -0.0879 | -0.108 | 0.617 | 1.04 | -0.143 | 1.31 | 1.03 | 1.19 |
| O=C1c2ccccc2[C@](Cc2ccccc2I)(C(=O)NCCN2CCOCC2)[C@H](c2ccc(CO)cc2)N1Cc1ccccc1Cl | 0.517 | 0.322 (inactive) | 0.223 | 0.385 | 0.652 | 1.82 | 0.754 | 1.31 | 0.202 | 1.17 |
| COc1ccc([Si](C)(C)[C@@H]2[C@@H](CC(=O)N3CCC[C@H]3CO)O[C@]3(C(=O)N(c4ccccc4)c4ccccc43)[C@H]2C)cc1 | 0.569 | 0.723 (inactive) | -0.0377 | -0.147 | 0.575 | 1.12 | 0.237 | 1.3 | 0.553 | 0.894 |
| CC(C)C(CO)N1C(=O)[C@@H]2C3C(=O)OCCC/C=C\[C@H]3OC23C=CCN(CCN2CCOCC2)C(=O)[C@@H]13 (stereo not given in full) | 0.692 | -0.298 (inactive) | -0.21 | -0.0928 | 0.463 | -0.301 | 0.395 | -0.362 | -0.254 | -0.724 |
| O=C1c2ccccc2[C@](Cc2ccccc2I)(C(=O)NCCN2CCOCC2)[C@H](c2ccc(CO)cc2)N1C1CCCCC1 | 0.55 | 0.424 (inactive) | 0.323 | -0.052 | 0.548 | 1.41 | 0.382 | 1.31 | 0.67 | 1.15 |
| COc1ccc(CCNC(=O)[C@@H]2c3ccccc3C(=O)N(Cc3ccccc3Cl)[C@H]2c2ccc(CO)cc2)cc1 | 0.0645 | -0.145 (inactive) | -0.0647 | -0.0712 | 0.363 | 1.47 | 0.0463 | 0.579 | -0.014 | 0.207 |
| OCCCC1=CC(c2cccs2)N(Cc2cc3c(cc2Br)OCO3)CC1 (stereo not given) | 0.252 | 0.027 (inactive) | -0.0044 | -0.147 | 0.509 | 0.713 | 0.242 | 0.242 | -0.0561 | 0.795 |
| CCCCCN1CC=CC23O[C@@H]4/C=C\CCC(C)OC(=O)C4[C@H]2C(=O)N(C(C)CO)[C@@H]3C1=O (stereo not given in full) | -0.671 | -0.275 (inactive) | -0.127 | -0.14 | 0.536 | -0.0346 | 0.169 | 0.579 | -0.388 | -0.211 |
| COc1cc2c(cc1OC)CN(C(=O)[C@@H]1[C@H]3C(=O)O[C@H](c4ccccc4)[C@H](c4ccccc4)N3[C@H](c3ccccc3OCCO)[C@@]13C(=O)Nc1ccc(C#CCCO)cc13)CC2 | 0.641 | 0.252 (inactive) | 0.0556 | -0.0878 | 0.402 | 1.88 | 0.681 | 1.29 | 0.352 | 1.14 |
| COc1ccc(C(O)C2C=CC3C(=O)N(Cc4ccccc4)C(=O)C3N2n2cnnc2)cc1OCc1ccccc1 (stereo not given) | 0.799 | -1.19 (inactive) | 0.0493 | -0.152 | 0.771 | 1.5 | -0.276 | 0.953 | -0.34 | 0.681 |
| Oc1ccc2cc[n+](Cc3sc4ccccc4c3Cl)cc2c1 | -0.49 | 0.598 (inactive) | 0.0854 | -0.0694 | 0.888 | 2.88 | 1.07 | -0.702 | 0.617 | 0.376 |
| C=C(C)[C@@H]1CC=C(C(O)C2C=CC3C(=O)N(C)C(=O)C3N2Nc2ccccc2)CC1 (stereo not given in full) | 0.203 | 0.0898 (inactive) | 0.15 | -0.0617 | 0.372 | 0.491 | 0.201 | 0.838 | 1.38 | 0.183 |
| COC(=O)[C@@]1(Cc2ccccc2)[C@H]2c3cc(C(=O)N4CCCC4)n(Cc4ccc(S(C)(=O)=O)cc4)c3C[C@H]2CN1C(=O)c1ccccc1 | 1.12 | 0.971 (inactive) | 0.511 | -0.173 | 0.902 | 1.92 | 0.559 | 1.29 | -0.832 | 0.978 |
| CCCc1cc2c(n1Cc1cc(F)cc(F)c1)C(C)C1CN(C(=O)c3ccccc3)C(C)(C(=O)OC)C21 (stereo not given) | 1 | 0.723 (inactive) | 0.272 | 0.341 | 0.633 | 3.26 | 1.07 | 1.22 | -0.255 | 1.11 |
| COC(=O)[C@@]1(Cc2ccc(F)cc2)[C@H]2c3cc(C(=O)N4CCCC4)n(Cc4ccc(S(C)(=O)=O)cc4)c3C[C@H]2CN1C(=O)c1ccccc1 | 1.08 | 1 (inactive) | 0.827 | 0.365 | 0.718 | 3.34 | 1.21 | 0.995 | -0.26 | 1.05 |
| CC(C)C[C@@H]1NC(=O)[C@@H]2C[C@H](C(=O)NCc3ccc(F)cc3)[C@H](c3cccc(OCCO)c3)N2C1=O | -0.972 | 0.532 (inactive) | -0.229 | -0.166 | 0.549 | 0.558 | 1.19 | 0.72 | 0.915 | 0.902 |
